Screening data as filed in PubChem BioAssay.
CHRM1 agonist = human M1 muscarinic receptor agonism | AID 588814 | activation, % at 3 µM | 0.33% of 360,000 active | CHO-K1 hM1, Fluo-8 calcium fluorescence, agonist mode; 0% DMSO, 100% acetylcholine EC100 | P11229;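 active means activation above the run's mean compound activation plus 3 SD, cut at about 16% in these data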;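 further: peak over basal fluorescence ratio within a 140 s kinetic read after compound addition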
Target sequence (P11229 whole entry, looked up): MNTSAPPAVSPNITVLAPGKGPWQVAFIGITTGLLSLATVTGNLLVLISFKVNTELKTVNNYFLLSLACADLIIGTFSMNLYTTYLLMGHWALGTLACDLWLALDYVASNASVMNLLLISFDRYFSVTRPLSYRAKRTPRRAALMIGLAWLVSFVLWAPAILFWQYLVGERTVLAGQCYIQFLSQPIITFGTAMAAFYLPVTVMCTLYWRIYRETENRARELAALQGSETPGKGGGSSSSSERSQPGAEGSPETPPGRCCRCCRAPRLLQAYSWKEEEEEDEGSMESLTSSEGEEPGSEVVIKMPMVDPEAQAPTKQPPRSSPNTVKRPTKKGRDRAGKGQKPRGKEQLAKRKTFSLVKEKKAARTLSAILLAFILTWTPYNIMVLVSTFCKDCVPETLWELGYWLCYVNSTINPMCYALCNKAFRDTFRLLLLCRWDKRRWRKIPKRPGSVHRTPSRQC
M1 antag = antagonists of human M1 muscarinic receptor; inhibition, % at 3 µM; AID 588852; CHO-K1 hM1, Fluo-8 calcium fluorescence, ACh EC80 antagonist; 1.3% of 360,000 active;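 active means percent inhibition above its own plate's cutoff, namely the mean of that plate's compound wells plus 3 SD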;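 further: peak over basal fluorescence ratio during 140 s after agonist addition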
CHO-K1 Ca PAM = M1 PAM counterscreen hit in parental CHO-K1 cells | ATP EC20, Fluo-8 calcium fluorescence; 0% at ATP EC20, 100% at ATP max | activation, % at 3 µM | 0.02% of 360,000 active;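 active means activation above the run cutoff, the mean activation of all test compounds plus 3 SD, cut at about 40% in these data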;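 further: peak over basal fluorescence ratio in a 140 s read after ATP addition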
M1 PAM = positive allosteric modulators of human M1 muscarinic receptor | CHO-K1 hM1, Fluo-8 calcium fluorescence, ACh EC20; 0% = ACh EC20, 100% = maximal ACh | activation, % at 3 µM | 0.088% of 360,000 active | AID 588819; in the data active means activation above about 19%, passing the limit was not always enough
CHO-K1 Ca ag = counter-screen for M1 agonists: effect in parental CHO-K1 cells; Fluo-8 calcium fluorescence; scaled to maximal ATP response, vehicle zero; activation, % at 3 µM; 0.48% of 360,000 active; AID 602248; in the data active means activation above about 15%;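 further: untransfected CHO-K1 host cells lacking M1 receptor as counterscreen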
CHO-K1 Ca antag = M1 antagonist counterscreen hit in parental CHO-K1 cells. ATP-induced calcium, Fluo-8 fluorescence. inhibition, % at 3 µM. 0.6% of 360,000 active. AID 602250;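 active means inhibition above a per-plate cutoff, the plate's mean sample inhibition plus 3 SD, cut at about 24% in these data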
A number is an active result; . = inactive; / = no result given. This is a sample that favours compounds with a hit; in the whole collection about 2.4% have one here.

SMILES	CHRM1 agonist	M1 antag	CHO-K1 Ca PAM	M1 PAM	CHO-K1 Ca ag	CHO-K1 Ca antag
COc1ccc(C(C(=O)NC(C)(C)C)N(CCC(C)C)C(=O)CCC(=O)Nc2cc(C)on2)cc1 (stereo not given)	.	.	.	29.7	.	.
CC1=CNC(=O)CC(C)(C)C1	.	.	.	.	.	.
Cc1nc([N+](=O)[O-])c(N2CCN(C)CC2)n1Cc1ccccc1	.	40	.	.	.	.
CCOc1ccc(CCNS(=O)(=O)c2ccc3c(c2)oc(=O)n3C)cc1OCC	.	.	.	.	15	.
CC(C)(C)c1cc(CCC(=O)N2CCC2)cc(C(C)(C)C)c1O	.	.	.	.	.	.
CC(C)(C)c1ccc(S(=O)(=O)N2CCC(O)(c3ccc(Cl)cc3)CC2)cc1	.	70.9	.	.	.	.
COc1cccc(-c2ccc3c(c2)O[C@@H](CN(C)C(=O)C2CCOCC2)[C@H](C)CN([C@H](C)CO)S3(=O)=O)c1	.	.	.	.	.	.
CC1=CCC(C(=O)N/N=C/c2cccs2)C(c2ccc(F)cc2)C1 (stereo not given)	.	.	48	.	.	.
COc1ccc(S(N)(=O)=O)cc1C(=O)OCCCOc1ccc(F)cc1	.	.	.	.	18	.
CCOC(=O)C1CCCN(C2CC(=O)N(c3ccc(C)cc3)C2=O)C1 (stereo not given)	20	.	.	.	.	.
OC(CN1CCOCC1)Cn1cnc2ccccc21 (stereo not given)	.	.	.	.	.	.
C[C@@H]1CCCCO[C@H](CN(C)C(=O)Cc2ccccc2)[C@H](C)CN([C@@H](C)CO)C(=O)c2cc(NC(=O)Nc3ccc(F)cc3)ccc2O1	.	.	.	.	.	.
O=C(NCc1nc2ccccc2[nH]1)c1ccc(Cl)c(S(=O)(=O)N2CCCC2)c1	.	.	.	.	.	.
CC(C)Oc1cccc(C(=O)C2CCCN(Cc3ccc(Oc4ncccn4)cc3)C2)c1 (stereo not given)	.	83	.	.	.	.
COc1ccccc1NC(=S)NC(=O)Cc1ccc(Cl)cc1	.	.	.	.	.	.
O=C(Nc1nc(-c2ccccn2)cs1)c1cccc(S(=O)(=O)N2CCOCC2)c1	.	.	.	.	.	.
N#CC1=C(N)OC2=C(CCc3ccccc32)C1c1ccccc1Cl (stereo not given)	.	44	.	.	.	.
CCn1c(SCC(=O)N2CCCC2)nc2c1c(=O)n(C)c(=O)n2C	.	.	.	.	.	.
COc1ccc(CCNc2ncnc3c2oc2ccccc23)cc1OC	.	39.8	.	.	.	44.3
O=C(NCCCCCCCN1CCCCCCC1)C(C1CCCCC1)C1CCCCC1	.	56.9	.	.	.	.
O=C(NCCCN1CCCCCC1)C1CCCN(S(=O)(=O)c2cccc3nsnc23)C1 (stereo not given)	.	.	.	.	.	.
N#Cc1ccccc1NC(=O)COc1ccccc1C(=O)Nc1ccccc1	.	.	.	.	.	.
CC(=O)c1cccc(OCc2cc(C(=O)N3CCSCC3)no2)c1	.	.	.	.	.	.
Cc1ccc(NC(=O)c2ccc(CN3CCc4ccccc4C3)cc2)cc1	.	.	.	.	.	.
Cc1onc(-c2c(Cl)cccc2Cl)c1C(=O)NCCCN1CCOCC1	.	.	.	.	.	.
SMILES	CHRM1 agonist	M1 antag	CHO-K1 Ca PAM	M1 PAM	CHO-K1 Ca ag	CHO-K1 Ca antag
Cc1cc(OCCn2ccnc2)cc(C(C)C)c1	.	73.7	.	.	.	.
Cc1noc(COc2ccccc2OCC(N)=O)n1	.	.	.	.	16.2	.
COc1cccc(CN2CC(C(=O)N(C)C3CCOCC3)CCC2=O)c1 (stereo not given)	.	.	.	.	.	29.5
O=C(Nc1ccccc1)Nc1ccc(Cl)c([N+](=O)[O-])c1	.	.	.	.	16.7	.
CN(C)CCC(=O)C(Cc1ccccc1)c1ccccc1 (stereo not given)	.	73	.	.	.	.
COc1ccc(C(=O)OCC(=O)Nc2cccc(S(=O)(=O)N3CCCCCC3)c2)cc1[N+](=O)[O-]	.	54.4	.	.	.	.
Cc1ccc(-n2nnnc2CNC(=O)c2ccc3c(c2)OCO3)cc1C	.	63	.	.	.	.
CCN1N=C(C)C=C(c2ccccc2)n2c1nc1ccccc12	.	.	.	.	.	.
COC(=O)c1ccc(C23CC4(C2)[C@H](CN(C)[C@@H]4c2ccccc2)C3c2ccc(Cl)nc2)cc1 (stereo not given in full)	.	69.9	.	.	.	.
N#Cc1c(N)[nH]c(C(=O)c2ccccc2)c1-c1ccc(Cl)cc1	/	/	.	/	.	.
CC(=O)Nc1ccc(NC(=O)C(C)OC(=O)CCC2CCCC2)cc1 (stereo not given)	.	.	.	.	.	24.2
NC1=NC[C@H](Cc2ccc(O)cc2)N1CCC12CC3CC(CC(C3)C1)C2	.	37	.	.	.	.
CCN(CC)c1ccc2cc(-c3nnc(-c4ccccc4)o3)c(=O)oc2c1	108.2	14.8	.	.	27.8	.
O=C(CCc1nnc2ccc(NCc3ccco3)nn12)Nc1cccc(F)c1	.	.	.	.	.	.
S=C(Nc1ccc(Oc2ccccc2)cc1)NC1CCCCC1	.	.	.	.	.	.
COc1ccccc1NC(=O)c1ccccc1C(=O)Nc1ccccc1OC	.	.	.	.	.	.
CCOC(=O)Cc1nnc(NC(=O)CSc2ccc(C)cc2)s1	18.5	.	.	.	.	.
O=C(Nc1ccc(S(=O)(=O)N2CCc3ccccc3C2)cc1)C1CCCO1 (stereo not given)	.	.	.	.	.	.
CC(C(=O)c1ccc(-c2ccccc2)cc1)[n+]1ccccc1 (stereo not given)	.	.	.	.	.	.
COC(=O)C(CCSC)NC(=O)c1cc2c(n(-c3ccc(C)cc3)c1=O)CCCC2=O (stereo not given)	.	.	.	.	.	.
O=C(O)c1ccc(N=NN2CCCCCC2)cc1	.	.	.	.	.	.
O=C(CN1CCN(Cc2ccccc2F)CC1)Nc1ccccc1Cl	.	.	.	.	.	.
COC(=O)CCCCCCCCCC[N+]1(C)CCCCC1	.	64	.	.	.	.
COc1ccc(NC(=O)c2cccnc2)c(OC)c1	.	.	.	.	.	26.8
COc1ccccc1C(=O)C1CCCN(Cc2cccc(OCCO)c2)C1 (stereo not given)	.	.	.	.	.	.
COc1ccccc1NC(=O)c1ccc(-n2ccnc2)c([N+](=O)[O-])c1	.	.	.	.	.	.
